PINK1 modulator = A Quantitative High throughput Screen to Identify Chemical Modulators of PINK1 Expression | PINK1 immunofluorescence, high-content cytometry, 24 h | Potency, µM (highest dose often 76.6 µM), for inactives: at the top dose activation (PINK1 increase), usual class: activators | 0.2% of 410,000 active; active = well fitted activation curve with a large enough effect; inconclusive = small, poorly fitted or top-dose-only effect; cell line not stated here; note: % of control where 0% means no effect; nearly all actives have a fitted effect of over 65% in size
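Measures PINK1 amount and localization on or inside mitochondria by immunofluorescence. Stable cells get compounds at 5 concentrations for 24 hours before fixation and staining; CCCP controls included.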
Anesthetic bind = qHTS Assay for Identification of Novel General Anesthetics. Potency, µM (top dose mostly 77.5 µM), for inactives: at the highest dose activity change, negative = displacement, usual class: inhibitors. apoferritin/1-aminoanthracene competitive binding, fluorescence. AID 485281, 2010. 0.074% of 350,000 active; note: % is set by controls: 0 for no effect and ±100 for the full control effect; nearly all actives have a fitted effect of over 20% in size
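In PBS, apoferritin at 10 uM is loaded with 1-AMA from a 50% saturated solution. After 10 min of compound exposure at ambient temperature, reduced 535 nm fluorescence indicates probe displacement.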
Epigenetic reg = Quantitative High-Throughput Screen for Regulators of Epigenetic Control; murine LDR cells, GFP reporter derepression, 30 h; Potency, µM (doses to about 53.9 µM), for inactives: at the highest dose GFP activation, hits mostly activators; 0.2% of 280,000 active; AID 1865, 2009; note: % of control where 0% means no effect; nearly all actives have a fitted effect of over 60% in size
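GFP-positive cell count by laser-scanning cytometry (objects 20–120 um) after 30 h, 37 C compound exposure of murine LDR cells; reporter is CMV-GFP integrated at a silenced locus, inducible by HDAC or DNMT inhibitors.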
HTT aggregate = qHTS Multiplex Assay to Identify Dual Action Probes in a Cell Model of Huntington: Aggregate Formation (GFP) | PC12 HttQ103-GFP aggregates, Acumen cytometry, 40 h | 1.1% of 220,000 active | Potency, µM (doses to about 46.1 µM), for inactives: at the highest dose activity change, negative = inhibition, most hits filed as inhibitors | AID 1688, 2009; note: % is set by controls: 0 for no effect and ±100 for the full control effect; nearly all actives have a fitted effect of over 60% in size
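PC12 cells stably carrying ecdysone-inducible HTT exon 1 Q103–GFP were induced with tebufenozide (100 nM final) and treated with library compounds in titration. GFP aggregates in lysates were counted by laser scanning cytometry.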
TSG101-PTAP inh = qHTS Assay for Iinhibitors of HIV-1 Budding by Blocking the Interaction of PTAP/TSG101; Fluorescence polarization, FITC-PTAP peptide / Tsg101 binding; Potency, µM (highest dose often 115 µM), for the others: at the highest dose activity change, negative = inhibition, hits mostly inhibitors; 340,000 tested, under 10 active; active = well fitted inhibition curve with a large enough effect in the main read-out, with a control signal flat, not every such curve was filed as active; inconclusive = small, poorly fitted or top-dose-only effect, or effect the other way, or a change in a side signal; inactive = no such curve, though single readings can be large or run the other way; note: % of control where 0% means no effect
Target sequence (Q99816 whole entry, looked up): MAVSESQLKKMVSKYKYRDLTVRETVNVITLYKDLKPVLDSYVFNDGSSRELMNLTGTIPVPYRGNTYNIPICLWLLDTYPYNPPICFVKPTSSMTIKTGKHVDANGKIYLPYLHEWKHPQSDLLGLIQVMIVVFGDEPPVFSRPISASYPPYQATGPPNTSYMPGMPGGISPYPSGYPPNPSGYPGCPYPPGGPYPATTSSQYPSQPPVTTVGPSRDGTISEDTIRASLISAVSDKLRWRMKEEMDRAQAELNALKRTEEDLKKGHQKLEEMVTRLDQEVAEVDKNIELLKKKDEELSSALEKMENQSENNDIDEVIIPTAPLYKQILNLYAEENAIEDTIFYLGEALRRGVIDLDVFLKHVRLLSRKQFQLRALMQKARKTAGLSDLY
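Fluorescence polarization binding of Tsg101 binding domain (10 uM final) to FITC-labeled PTAP peptide (50 nM final) in HEPES pH 7.5 buffer with NaCl, Tween 20, EDTA, TCEP. Compounds added before peptide; binding 20 min at RT.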
HTT cytoprotect = qHTS Multiplex Assay to Identify Dual Action Probes in a Cell Model of Huntington: Cytoprotection (ATP); PC12 HTT-Q103 induced, cytoprotection, ATP luminescence, 40 h; 0.14% of 230,000 active; AID 1471, 2008; Potency, µM (titrated, usually from 56.4 µM), for inactives: cytoprotection (ATP increase), hits mostly activators; note: % of control where 0% means no effect; nearly all actives have a fitted effect of over 45% in size
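Readout: ATPlite luminescence (ATP level). Model: stable PC12, inducible Htt exon1 Q103-GFP. Inducer: tebufenozide, 100 nM final. Compounds: dose series. No G418 in medium.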
Active calls of the source: *; ? = inconclusive; . = not tested or not shown; [ ] = dose if it differs, or a comment. The entries come from a sample that favours hits as a whole. Unless noted, calls come from the whole dose curve; as a rule, active = well fitted curve in the direction sought with a large enough effect; inconclusive = small, poorly fitted or top-dose-only effect, or another doubt; inactive = no such curve, though single readings can be large; an effect the other way counts as inactive or inconclusive. Potency is the fitted concentration of half-maximal effect.

SMILES	PINK1 modulator	Anesthetic bind	Epigenetic reg	HTT aggregate	TSG101-PTAP inh	HTT cytoprotect
O=C(COc1ccc(Br)cc1CNCCc1ccccc1)NCc1ccccc1	-2%	?	1%	13µM*	0%	-231%
CC1C/C(=C/c2cccn2C)C(=O)/C(=C/c2cccn2C)C1 (centres undefined)	26%	?	11µM*	-33%	?	22%
CCc1nc(CN2CCOc3ccc(C(O)C4CCCCC4)cc3C2)c(C)[nH]1 (centres undefined)	2%	.	.	.	.	.
Cc1ccc(-c2ccc(=O)n(CC(=O)Nc3ccc(C)cc3Cl)n2)cc1	-1%	10µM*	1%	.	.	.
CCC1(C2CCN(C(=O)c3ccccc3Cl)CC2)NC(=O)N(CCc2scnc2C)C1=O (centres undefined)	0%	.	.	.	.	.
Oc1ccc(CN2CCc3ccccc3C2)c2cccnc12	-1%	?	3.5µM*	?	-4%	-91%
CCNC(=S)Nc1scc(-c2ccccc2)c1C(=O)OCC	2%	-11%	0%	14µM*	-2%	.
Nc1ccc(/C=C/c2cccc3cccnc23)cc1	0%	.	.	.	.	.
O=C1NCCN1c1ncc([N+](=O)[O-])s1	1%	6%[29.3 µM]	5%[16.9 µM]	2%[20.6 µM]	3%	0.089µM*
CCN1C(=O)/C(=C/C=C2/Sc3ccccc3N2CCO)SC1=S	-1%	-13%	0%	10%	1%	-46%
COc1ccc(-n2c(SC3CCOC3=O)nc3ccccc3c2=O)cc1OC (centres undefined)	10µM*	-20%	-1%	11%	-4%	3%
O=C1/C(=C/c2ccc(O)c(O)c2)Oc2ccccc21	.	-6%	.	.	.	.
Cc1ccc(Cl)cc1NS(=O)(=O)c1ccc2oc(=O)c3ncn(C)c3c2c1	1%	?	2%	.	.	.
COC(=O)c1ccc(Cl)cc1NC(=O)N1CC=C(c2c[nH]c3ccccc23)CC1	0%	53%	28µM*	.	.	.
CCOC(=O)c1cnc2c(OC)cccc2c1N1CCN(c2ccccc2F)CC1	3%	8.9µM*	-1%	.	.	.
CCOC(=O)C1CCN(CC(C)(C)NS(=O)(=O)c2ccc(C)cc2)CC1	-1%	-4%	.	.	-7%	.
CC(C)C[C@@H](/C=C/S(C)(=O)=O)NC(=O)[C@H](CC(C)C)NC(=O)[C@H](CC(C)C)NC(=O)OCc1ccccc1	.	-12%	6.3µM*	.	.	-54%
CCNc1nc(NC(C)C)nc(N(C#N)CCOc2ccccc2)n1	1%	-6%	-1%	22µM*	-8%	-8%
O=C(Nc1cc(S(=O)(=O)N2CCOCC2)ccc1O)c1ccc(NS(=O)(=O)c2ccc(Cl)s2)cc1	1%	-2%	1%	?	-10%	-10%[10 µM]
Cc1cc(C(=O)NCc2nnc3n2CCN(Cc2ccc4c(c2)Cc2ccccc2-4)CC3)c(C)o1	1%	.	.	.	.	.
CC(C)(C)c1ccc(C(=O)Nc2cccc([N+](=O)[O-])c2)cc1	45µM*	-10%	-1%	5%	-4%	.
CCN1CCc2c(sc(NC(=O)CSc3ccccc3)c2-c2nc3ccccc3s2)C1	11%	60%	0.89µM*	.	.	.
CC(C)c1c(C(=O)NCc2ccncc2)cnn1-c1nccc(-c2cccs2)n1	-1%	.	.	.	.	.
CSc1nc(C(=O)N2CCOc3ccc(CN4CCN(Cc5ccccn5)CC4)cc3C2)cs1	0%	.	.	.	.	.
